Results published in PubChem BioAssay AID602179 (National Center for Advancing Translational Sciences (NCATS), 2012).
In all, about 390,000 compounds went through this assay and about 360 (0.092%) were called active. The sample holds actives, similar compounds and a random draw of the others, so the mix is not that of the screen. Calls come from the whole dose curve; as a rule, active = well fitted inhibition curve with a large enough effect; inconclusive = small, poorly fitted or top-dose-only effect; inactive = no such curve, though single readings can be large or run the other way.

The compounds below were run against Isocitrate dehydrogenase [NADP] cytoplasmic (Homo sapiens) (UniProt O75874) (assay: qHTS for Inhibitors of mutant isocitrate dehydrogenase 1 (IDH1): qHTS). Conditions: IDH1-R132H enzyme, NADPH consumption, diaphorase/resazurin fluorescence; series mostly up to 76.6 µM; activity change, negative = inhibition: at the top concentration.
Chain of Isocitrate dehydrogenase [NADP] cytoplasmic (Homo sapiens) (O75874 whole entry R132H, stated change not applied): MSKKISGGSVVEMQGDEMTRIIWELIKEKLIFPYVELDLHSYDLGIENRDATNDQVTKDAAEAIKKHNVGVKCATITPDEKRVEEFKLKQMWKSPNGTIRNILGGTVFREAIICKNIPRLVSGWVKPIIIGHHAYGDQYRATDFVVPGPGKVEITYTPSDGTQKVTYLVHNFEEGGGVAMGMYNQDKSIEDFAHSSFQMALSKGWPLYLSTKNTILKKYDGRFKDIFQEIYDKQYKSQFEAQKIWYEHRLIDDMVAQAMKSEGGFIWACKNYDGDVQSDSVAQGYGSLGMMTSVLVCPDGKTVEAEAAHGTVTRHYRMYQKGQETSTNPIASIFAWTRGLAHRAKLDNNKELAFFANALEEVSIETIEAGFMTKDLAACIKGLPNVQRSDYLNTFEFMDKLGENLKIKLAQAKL
Procedure, shortened: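 IDH1-R132H (0.5 ug/mL) preincubated 30 min with compound, then NADPH (0.016 mM) and alpha-KG (2 mM) added; 80 min at RT, pH 7.5. Remaining NADPH coupled via diaphorase/resazurin to fluorescence (540/590 nm); concentration-response curves normalized to no-enzyme control.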
% is set by controls: 0 for no effect and ±100 for the full control effect; potency is the fitted concentration of half-maximal effect.
Note: nearly all actives have a fitted effect of over 65% in size.

Structure (SMILES)	activity change, negative = inhibition	Potency
O=C(CN1C(=O)COc2ccc(S(=O)(=O)N3CCCCCC3)cc21)N1CCN(c2cccc(C(F)(F)F)c2)CC1	0.874% (inactive)	
O=c1c(=O)n(Cc2c(F)cccc2Cl)ccn1Cc1ccccc1	-0.719% (inactive)	
O=C(Nc1c(-c2ccc(F)cc2)nc2ccccn12)c1cccc(F)c1	-3.61% (inactive)	
O=c1cc(CSc2ncn[nH]2)[nH]c2ccc(F)cc12	11.8% (inactive)	
COc1cc(OC)c(NC(=O)c2cc(S(=O)(=O)N3CCCC3)cn2C)cc1Cl	-0.894% (inactive)	
CCOc1ccc(NC(=O)C(=O)NCCc2csc3nc(-c4ccccc4F)nn23)cc1	-15.9% (inactive)	
COc1ccc(Cn2ccn(Cc3cccc(OC)c3)c(=O)c2=O)cc1	-4.83% (inactive)	
COc1ccc(CNC(=O)CSc2nc3ccccc3nc2Cc2ccccc2)cc1	10.4% (inactive)	
CN(Cc1ccccc1)S(=O)(=O)c1ccc(F)c(C(=O)Nc2cccc(Cl)c2Cl)c1	0% (inactive)	
Cc1ccccc1CNC(=O)CCc1cn(Cc2ccccc2C)c2ccccc12	0% (inactive)	
O=C(Nc1ccccc1Br)c1cc(CN2CCCC2)on1	18.6% (inactive)	
CCOc1ccc(-c2n[nH]c3c2C(c2ccccc2OC)N(c2ccc(Br)cc2)C3=O)cc1 (stereo not drawn)	-10.1% (inactive)	
Cc1ccc(-n2ncc3c(N4CCC(C(N)=O)CC4)ncnc32)cc1	-7.51% (inactive)	
Cc1cccc(OCCCC(=O)Nc2sc3c(c2C(N)=O)CCC(C)C3)c1 (stereo not drawn)	15.6% (inactive)	
COc1ccc(Cl)cc1N(C)C(=O)c1cc2c(=O)oc3ccc(C)cc3c2s1	9.62% (inactive)	
O=C(CCc1nc(CN2CCN(S(=O)(=O)c3ccc(F)cc3)CC2)no1)N1CCCCC1	1.03% (inactive)	
CCOc1ccc(S(=O)(=O)N(CC(=O)NCCSCc2ccc(C)cc2)c2ccccc2)cc1	8.13% (inactive)	
COc1cccc(-c2nc(CS(=O)(=O)CC(=O)N3CCN(c4cc(C)ccc4C)CC3)c(C)o2)c1	-8.51% (inactive)	
CCOC(=O)c1ccc(N2C(=O)c3n[nH]c(C)c3C2c2ccc(O)c(OC)c2)cc1 (stereo not drawn)	8.11% (inactive)	
Cc1ccc(CCNC(=O)c2ccc3c(c2)N(Cc2cc(C)ccc2C)C(=O)c2ccccc2S3=O)cc1 (stereo not drawn)	-5.3% (inactive)	
Cc1ccccc1Nc1nn2c(=O)c3ccc(C(=O)NCCc4ccc(Cl)cc4)cc3nc2s1	2.65% (inactive)	
Cc1ccc(C)c(NC(=O)C2CCCN(S(=O)(=O)c3cn(C)cn3)C2)c1 (stereo not drawn)	-0.0051% (inactive)	

Structure (SMILES)	activity change, negative = inhibition	Potency
COc1ccc2c(C)c(CCC(=O)NCc3ccc(OC)c(OC)c3)c(=O)oc2c1	9.73% (inactive)	
COc1ccc(-c2nc(CN3CCC(C(=O)NCCN(CC(C)C)CC(C)C)CC3)c(C)o2)cc1OC	-5.21% (inactive)	
COc1cc(OC)c(C2C=C(C(=O)O)Nc3ncnn32)cc1OC (stereo not drawn)	-1.93% (inactive)	
O=C(/C=C/c1ccccc1)Nc1cc(-c2nc3cc(Cl)ccc3o2)ccc1Cl	3.86% (inactive)	
CCc1ccc(NC(=O)C2CCCN2S(=O)(=O)c2ccc3nc(-c4ccccc4)[nH]c3c2)cc1 (stereo not drawn)	12.1% (inactive)	
Cc1ccc(CCNC(=O)c2ccc(CNS(=O)(=O)c3ccc(C)cc3)cc2)cc1	11.2% (inactive)	
O=C(NC1CC(=O)N(c2ccc(F)cc2)C1)C1CCCCC1 (stereo not drawn)	2.04% (inactive)	
CN(C)c1ccc(C(CNS(=O)(=O)c2cc(F)ccc2F)N2CCOCC2)cc1 (stereo not drawn)	0% (inactive)	
COc1cc(OC)c(N(C)C(=O)c2cc3c(=O)oc4ccccc4c3s2)cc1Cl	-4.35% (inactive)	
COC(=O)c1ccc(-c2c(-c3ccccc3)ncc3cc(OC)c(OC)cc23)cc1		39.8 µM (active)
Oc1ccc(-c2nc3ccc(Cl)cn3c2Nc2ccc3c(c2)OCO3)cc1	-2.86% (inactive)	
CCOc1ccc(NC(=O)c2cn(C3CCCCC3)c(=O)c3c2c2ccccc2n3C)cc1	-10.2% (inactive)	
COc1ccccc1Nc1nc(N)nc(N)c1S(=O)(=O)c1ccccc1	8.86% (inactive)	
O=C(CN1c2ccccc2S(=O)(=O)c2ccccc21)Nc1cccc(C(F)(F)F)c1	-11.9% (inactive)	
CCc1ccc(C2C(C(=O)Nc3ccccc3)=C(C)Nc3c(C(=O)Nc4ccc(C)cc4)cnn32)cc1 (stereo not drawn)	-18.3% (inactive)	
O=C(CSc1nnc(CNC(=O)c2ccccc2)n1-c1ccc(F)cc1)Nc1ccccc1F	-2.52% (inactive)	
Cc1ccc(-c2ccc(CCC(=O)O)n2-c2ccc(C(N)=O)cc2)cc1	-7.5% (inactive)	
CCCNc1ncnc2c1c(-c1ccccc1)cn2-c1ccc(OCC)cc1		28.2 µM (active)
O=C(COc1ccc(Cl)cc1)Nc1ccccc1OCc1cc(=O)n2ccccc2n1	-3.61% (inactive)	
CCOC(=O)c1ccc(NC(=O)Cn2c(=O)cc(C)c3c(C)nn(-c4cccc(F)c4)c32)cc1	2.76% (inactive)	
COc1cccc(NC(=O)C(=O)NCC(c2ccc3c(c2)OCO3)N2CCN(C)CC2)c1 (stereo not drawn)	4.3% (inactive)	
O=C(CCc1ccccc1)NCc1ccc2c(c1)CCN2C(=O)c1ccccc1	-11.1% (inactive)	

Structure (SMILES)	activity change, negative = inhibition	Potency
O=C(CN1C(=O)CCn2nc(-c3ccccc3)cc21)NCc1ccccc1	8.18% (inactive)	
COc1cc2ccccc2cc1C(=O)Nc1cccc(-c2nc3ccccc3o2)c1	-0.407% (inactive)	
CCOc1ccc(Nc2oc(/C=C/c3ccc(F)cc3)nc2C#N)cc1	0% (inactive)	
CCOc1ccc(NC(=O)c2c(NCc3cccc(OC)c3OC)sc3c2CCC3)cc1	-16.2% (inactive)	
COc1ccccc1Nc1c2c(nc3ccc(NC(=O)/C=C/c4cc(OC)c(OC)c(OC)c4)cc13)CCCC2	1.05% (inactive)	
O=C1Cc2cc(S(=O)(=O)Nc3ccc(OC(F)(F)F)cc3)cc3c2N1CCC3	9.9% (inactive)	
O=C(c1ccccc1F)N1CCC(c2nc3c(nnn3Cc3cccc(F)c3)c(=O)[nH]2)CC1	7.98% (inactive)	
CCCCN(CC)CCCNC(=O)c1nn(C)c2c1CSc1ccccc1-2	-11.4% (inactive)	
Cc1nn(-c2nc(-c3ccccc3)cc(C(F)(F)F)n2)c(C)c1Cl	-2.85% (inactive)	
CCOc1cccc(CNC(=O)c2ccc(N3CCCC3)c(NC(=O)Nc3ccccc3CC)c2)c1	-22.9% (inactive)	
CCN(CC)C(=O)CSc1nc2ccsc2c(=O)n1Cc1ccccc1Cl	8.23% (inactive)	
O=C(COc1ccccc1Cl)Nc1ccc2nc(SCC(=O)N3CCCC3)sc2c1	-3.02% (inactive)	
Cc1ccc2c(c1)N(C(=O)Nc1ccc(Br)cc1F)CCO2	26.6% (inactive)	
CCOC(=O)c1c(C)n(S(=O)(=O)c2ccc(C)cc2C)c2ccc(NS(=O)(=O)c3ccc(C)cc3C)cc12	-0.772% (inactive)	
O=C(CN1CCSc2ccccc21)N1CCN(c2ccccc2)CC1	9.76% (inactive)	
O=C(Nc1nc2c(s1)CCCC2)c1ccccc1F	5.05% (inactive)	
COc1cc(C(=O)NCCc2csc3nc(-c4ccccc4C)nn23)cc(OC)c1OC	-17.5% (inactive)	
CSc1ccc(CCNC(=O)c2ccc3c(c2)nc2n3CCOC2)cc1	17.1% (inactive)	
COc1ccc(-c2nc(Cn3c(=O)cc(C)c4c(C)nn(-c5ccccc5)c43)c(C)o2)cc1OC	14.5% (inactive)	
Cc1ccc(C(=O)NCCSc2c(C)[nH]c3ccccc23)cc1C	15% (inactive)	
CCOc1cccc(C(=O)Nc2nnc(S(=O)(=O)N(C)c3ccc(C)cc3)s2)c1	0% (inactive)	
Cc1c(NC(=O)Cc2ccccc2)cccc1-c1nc2cccnc2s1	0% (inactive)	

Structure (SMILES)	activity change, negative = inhibition	Potency
O=C(CSc1oc(-c2ccco2)nc1S(=O)(=O)c1ccccc1)c1ccc(Cl)cc1	8.02% (inactive)	
CN(C)c1cccc(C(=O)Nc2nc3ccc(S(=O)(=O)NC(C)(C)C)cc3s2)c1	-9.07% (inactive)	
Cc1c(Cl)cccc1-c1ccc(CNCCCSc2nnnn2C)o1	0% (inactive)	
COc1ccc(S(=O)(=O)c2c(Nc3ccc(C)cc3)sc(C(=O)c3ccc(C)cc3)c2N)cc1	-3.17% (inactive)	
Cc1ccc(OCC(=O)OCc2cc(=O)n3nc(C4CC4)sc3n2)cc1C	1.02% (inactive)	
CCCc1nn2c(=O)cc(COC(=O)c3ccc(NC(=O)C(C)Oc4ccccc4)cc3)nc2s1 (stereo not drawn)	-1.97% (inactive)	
COc1ccc(OC)c(NC(=O)CSC2=Nc3ccccc3C3=NC(CC(=O)NCCc4ccccc4)C(=O)N23)c1 (stereo not drawn)	-6.25% (inactive)	
COc1ccc(CCNC(=O)CCc2c(C)nc3c(c(C)nn3-c3ccc(C)c(C)c3)c2C)c(OC)c1OC	-2.76% (inactive)	
Cc1ccc(S(=O)(=O)N(Cc2nc(-c3ccc(Cl)cc3)no2)C2CCCCC2)cc1	0.339% (inactive)	
Cc1ccc(N2CC(C(=O)Nc3ccc(N(C)C)cc3)CC2=O)cc1Cl (stereo not drawn)	-6.08% (inactive)	
CCCN1C(=O)C(Cc2nc3ccccc3c(=O)n2-c2ccccc2)c2cc(C)ccc21 (stereo not drawn)	-1.15% (inactive)	
CC(C)NC(=O)c1nn(-c2ccccc2F)nc1CO	-6.1% (inactive)	
N#Cc1nc(/C=C/c2ccc(F)cc2)oc1NCc1ccc(F)cc1	-16.7% (inactive)	
CCOc1ccc(Nc2nc3c(S(=O)(=O)c4cccc(Cl)c4)nnn3c3ccsc23)cc1	11.3% (inactive)	
CCOC(=O)c1c(C)[nH]c(C)c1S(=O)(=O)N1CCCC(C(=O)NCc2ccccc2Cl)C1 (stereo not drawn)	-13.9% (inactive)	
CN(C(=O)CSc1nc2ccccc2n1Cc1ccccc1C#N)c1ccccc1	-6.83% (inactive)	
CSc1ccc(C2c3c(oc4ccccc4c3=O)C(=O)N2CCCN2CCOCC2)cc1 (stereo not drawn)	-26.3% (inactive)	
NS(=O)(=O)c1ccc2nc(NC(=O)COc3ccccc3)sc2c1	16.5% (inactive)	
Cc1ccccc1CCNC(=O)C1CCN(c2nc3ccccc3nc2C(F)(F)F)CC1	4.43% (inactive)	
CC1CCCCN1S(=O)(=O)c1ccc(F)c(C(=O)Nc2ccccc2C(F)(F)F)c1 (stereo not drawn)	-7.74% (inactive)	
Cc1ccc(CNC(=O)CSc2c(C)cnc3c2c(=O)n(C)c(=O)n3C)cc1	-5.79% (inactive)	
CCCc1nc2c(c(=O)c3ccccc3n2C)c(=O)n1C1CCCCCC1		46.5 µM (active)
